This note sets out measurements from PubChem BioAssay.

The subject of assay [1] is Plasmodium falciparum Sir2 (PF13_0152, Sir2A). As to the kind of experiment: Plasmodium falciparum Sir2A binding compounds – biochemical, small-molecule microarray, 635 nm fluorescence, primary screen (AID 1098).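 Note: score merges spot fluorescence intensity with its signal-to-noise ratio.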 The conditions noted are these: fluorescence 635 nm, higher = more signal.
Assay [2] is described as follows: probe aDKK1 binding to arrayed compounds – biochemical, biotinylated probe, 635/667 nm fluorescence, primary screen (AID 1099).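 Note: score merges 667nm spot fluorescence with signal to noise across triplicate slides; reference of the scale not given here.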 As to conditions: small-molecule microarray, higher = more signal.
Assay [3] can be described thus: probe aCHRDL2 binding to arrayed compounds – biochemical, biotinylated probe, 635/667 nm fluorescence, primary screen (AID 1100). As to conditions: small-molecule microarray, higher = more signal.
Assay [4] in a line: change in splice reporter luminescence, either direction, cell-based, HEK293, spliceosome inhibition project, primary screen (AID 1101).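 Note: HEK293 cells carrying a splicing-competent luciferase reporter gene; test concentration not given here.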 As to conditions: HEK293 splicing luciferase reporter, 24 h, higher = more signal, called active from +8 up or from −8 down. (In general: In a reporter assay the amount or activity of a reporter protein is the signal.)
Assay [5] has as its target Fibroblast growth factor 10 (Homo sapiens) (UniProt O15520). The experiment in a line: compounds binding fibroblast growth factor 10 – biochemical, small-molecule microarray, 635 nm fluorescence, primary screen (AID 1102). As to conditions: FGF10 binding, fluorescence 635 nm, higher = more signal.
The test system of assay [6] is glycogen synthase kinase-3 (GSK3A per assay name; protocol says GSK3B). The experiment in a line: compounds binding glycogen synthase kinase-3 – biochemical, small-molecule microarray, 635 nm fluorescence, GSK3A, primary screen (AID 1103). Note: the record names both GSK3A and GSK3B. As to conditions: fluorescence 635 nm, higher = more signal.
Assay [7] deals with Epidermal growth factor receptor (Homo sapiens) (UniProt P00533). The experiment in a line: compounds binding epidermal growth factor receptor – biochemical, small-molecule microarray, 635 nm fluorescence, primary screen (AID 1104).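 Note: score merges 667 nm emission intensity with spot signal to noise over triplicate slides.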 The conditions noted are these: EGFR binding, higher = more signal.
Chain of Epidermal growth factor receptor (Homo sapiens) (P00533 whole entry, looked up): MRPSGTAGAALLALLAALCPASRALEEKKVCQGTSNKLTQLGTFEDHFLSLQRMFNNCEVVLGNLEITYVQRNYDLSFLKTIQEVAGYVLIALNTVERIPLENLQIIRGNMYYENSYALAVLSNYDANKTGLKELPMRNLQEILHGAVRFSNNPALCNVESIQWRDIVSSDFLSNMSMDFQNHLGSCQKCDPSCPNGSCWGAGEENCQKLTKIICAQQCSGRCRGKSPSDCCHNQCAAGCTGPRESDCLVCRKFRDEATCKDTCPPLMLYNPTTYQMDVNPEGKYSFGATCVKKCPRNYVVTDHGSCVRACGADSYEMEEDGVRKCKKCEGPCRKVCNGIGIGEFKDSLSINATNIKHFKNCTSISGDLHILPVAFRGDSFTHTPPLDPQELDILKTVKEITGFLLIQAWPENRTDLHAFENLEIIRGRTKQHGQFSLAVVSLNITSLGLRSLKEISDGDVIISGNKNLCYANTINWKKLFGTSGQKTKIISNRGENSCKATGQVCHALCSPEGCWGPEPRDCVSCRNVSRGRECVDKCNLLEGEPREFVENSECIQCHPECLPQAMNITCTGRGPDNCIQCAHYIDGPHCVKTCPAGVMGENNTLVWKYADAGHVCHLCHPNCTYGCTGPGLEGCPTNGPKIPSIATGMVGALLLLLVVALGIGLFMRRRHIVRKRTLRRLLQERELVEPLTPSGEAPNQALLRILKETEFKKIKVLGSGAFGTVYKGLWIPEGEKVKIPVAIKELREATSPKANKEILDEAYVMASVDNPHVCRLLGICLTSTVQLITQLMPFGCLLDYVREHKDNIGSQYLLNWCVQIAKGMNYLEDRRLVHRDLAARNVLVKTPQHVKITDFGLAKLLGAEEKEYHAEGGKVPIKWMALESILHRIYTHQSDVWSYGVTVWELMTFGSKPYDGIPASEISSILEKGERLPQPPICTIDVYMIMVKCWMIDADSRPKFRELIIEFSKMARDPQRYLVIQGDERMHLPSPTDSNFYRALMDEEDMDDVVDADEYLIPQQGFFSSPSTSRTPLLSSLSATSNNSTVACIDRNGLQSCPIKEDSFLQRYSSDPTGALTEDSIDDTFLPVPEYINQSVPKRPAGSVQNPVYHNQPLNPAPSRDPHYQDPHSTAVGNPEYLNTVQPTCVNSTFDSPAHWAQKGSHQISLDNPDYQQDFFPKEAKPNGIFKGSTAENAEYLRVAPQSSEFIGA
Assay [8] has as its target Follistatin-related protein 3 (Homo sapiens) (UniProt O95633). As to the kind of experiment: compounds binding follistatin-related protein 3 – biochemical, small-molecule microarray, 635 nm fluorescence, primary screen (AID 1105).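 Note: score merges emission near 667 nm and signal to noise per printed spot across three slides.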 The conditions noted are these: FSTL3 binding, higher = more signal.
For assay [9], the target named is Dickkopf-related protein 1 (Homo sapiens) (UniProt O94907). As to the kind of experiment: small molecules binding DKK1 protein – biochemical, small-molecule microarray, 635 nm fluorescence scan, primary screen (AID 1106).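 Note: score merges emission near 667 nm with signal to noise over three replicate slides.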 As to conditions: higher = more signal.
Chain of Dickkopf-related protein 1 (Homo sapiens) (O94907 whole entry, looked up): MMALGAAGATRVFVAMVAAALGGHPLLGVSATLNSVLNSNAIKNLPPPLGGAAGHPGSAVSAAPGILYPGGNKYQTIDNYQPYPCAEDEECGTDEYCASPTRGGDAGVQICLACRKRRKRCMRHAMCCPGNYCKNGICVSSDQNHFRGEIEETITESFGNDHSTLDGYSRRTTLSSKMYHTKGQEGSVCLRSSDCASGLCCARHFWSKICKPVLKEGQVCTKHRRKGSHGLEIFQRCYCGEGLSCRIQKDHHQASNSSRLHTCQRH
Assay [10] deals with Inhibin beta A chain (activin A). The experiment in a line: small molecules binding activin A – biochemical, small-molecule microarray, 635 nm fluorescence scan, primary screen (AID 1107).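 Note: mouse activin A protein probed at 4.33 µg/mL on printed slides; score merges bound-protein fluorescence near 667 nm with spot signal-to-noise.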 The conditions noted are these: INHBA, higher = more signal.

Active and inactive are the calls of the source.

Chain of Fibroblast growth factor 10 (Homo sapiens) (O15520 whole entry, looked up): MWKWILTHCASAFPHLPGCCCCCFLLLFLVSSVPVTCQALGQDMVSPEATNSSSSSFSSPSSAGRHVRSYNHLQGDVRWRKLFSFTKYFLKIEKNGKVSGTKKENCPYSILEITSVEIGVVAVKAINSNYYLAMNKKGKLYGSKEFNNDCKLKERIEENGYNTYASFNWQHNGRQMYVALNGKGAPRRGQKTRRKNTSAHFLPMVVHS
Chain of Follistatin-related protein 3 (Homo sapiens) (O95633 whole entry, looked up): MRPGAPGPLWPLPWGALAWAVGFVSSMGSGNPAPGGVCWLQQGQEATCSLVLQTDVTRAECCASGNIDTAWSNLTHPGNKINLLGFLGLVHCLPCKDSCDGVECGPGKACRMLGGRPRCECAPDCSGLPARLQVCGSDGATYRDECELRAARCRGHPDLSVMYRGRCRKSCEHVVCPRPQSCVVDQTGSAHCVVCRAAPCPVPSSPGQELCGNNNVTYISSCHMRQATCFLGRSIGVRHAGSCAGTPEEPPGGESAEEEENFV

As for `COC(=O)C1(CC(C)C)C=C2C(=C(C(C)C)C(=O)C2C)CN1` (stereo not given), the composite z-score is -0.573 in assay [1]; 0.834 in [2]; 0.937 in [3]; -0.296 in assay [5]; -2 in [6]; -0.961 in assay [7]. For the same compound, the results for the composite z-score in assay [8], in [9] and in [10] were -0.771, -0.871 and 1.34, respectively. In assay [4], the z-score is 1.97 (inactive).

`CCN(CC)c1ccc(N2CC=CC34O[C@@H]5C=CCOC(=O)[C@@H]5[C@H]3C(=O)N(CCO)[C@@H]4C2=O)cc1` (stereo not given in full): the composite z-score in assay [1] was 1.47; in assay [2], -0.0117; in assay [3], 0.54; in [5], -0.938; in assay [6] it was -0.562; in assay [7], -1.66. Further, the composite z-score in [8] was -0.952; in assay [9], -1.51; in assay [10] it was -0.292. In addition, the z-score in [4] is 0.0206 (inactive).

Take `CC=CC(O)C1C=CC2C(=O)N(C)C(=O)C2N1NC(=O)OC(C)(C)C` (stereo not given): the composite z-score in assay [1] is 0.589; in assay [2], 0.112; in assay [3], -0.388; in assay [5] it was 0.216; in assay [6], 0.423; in assay [7], 0.271. The composite z-score in [8] was 0.864; in [9] it was 0.739; in [10] it was 1.04. Besides, the z-score in assay [4] is 1.54 (inactive).

Consider `CC(C)C[C@@H]1NC(=O)[C@@H]2C[C@H](C(=O)NCCCC[N+](C)(C)C)[C@H](c3ccc(O)cc3)N2C1=O`, for which the composite z-score in assay [1] was 1.39; in assay [2] it was -0.0913; in [3] it was -0.587; in assay [5] it was 1.3; in [6], 0.896; in [7], 0.81. For the same compound, the composite z-score was 1.56 in assay [8], 1.79 in assay [9] and -0.531 in [10]. Further, the z-score in assay [4] is 0.438 (inactive).

With `O=C1C2C=CC(C(O)c3cccc(O)c3)N(Nc3ccccc3F)C2C(=O)N1c1ccccc1` (stereo not given), the composite z-score is 1.86 in assay [1]; -0.143 in assay [2]; 0.247 in assay [3]; -0.177 in [5]; -0.127 in assay [6]; -0.175 in assay [7]. The composite z-score is 0.338 in assay [8], -0.128 in assay [9] and 0.452 in [10]. Further, in [4], the z-score is -3.1 (inactive).

As for `COC(=O)[C@@]1(Cc2ccc(F)cc2)[C@H]2c3cc(C(=O)N(C)C)n(CCN4CCOCC4)c3C[C@H]2CN1C(=O)c1ccccc1`, the composite z-score in [1] was determined as 0.756; in assay [2], 1.72; in assay [3] it was 0.868; in [5] it was 1.03; in assay [6], 1.12; in assay [7], 0.045. In addition, the values for the composite z-score in assay [8], in assay [9] and in assay [10] were -0.265, -0.431 and 0.84, respectively. For the same compound, the z-score in assay [4] was -0.575 (inactive).

For the compound `CCCCCCc1nc(-c2ccc(OC)nc2)cc2c1[Si](C(C)C)(C(C)C)OC2`, the composite z-score is 0.0342 in assay [1]; -0.251 in assay [2]; -0.037 in assay [3]; -0.322 in assay [5]; -0.574 in [6]; -0.459 in assay [7]. The composite z-score in assay [8] was -0.351; in [9] it was -0.329; in assay [10] it was 0.96. Moreover, the z-score in assay [4] was -0.589 (inactive).

For the compound `CC[C@H](C)C(=O)O[C@H]1CC[C@]2(C)C3=C(CCC2C1(C)C)[C@]1(C)CC[C@H]([C@H](C)CCCC(C)C)[C@@]1(C)CC3` (stereo not given in full), the composite z-score was 0.479 in assay [1]; -0.0754 in assay [2]; -0.314 in assay [3]; 0.48 in assay [5]; 0.634 in assay [6]; 0.65 in assay [7]. In addition, the values for the composite z-score in assay [8], in assay [9] and in assay [10] were 0.487, 0.474 and 0.0848, respectively. Moreover, in [4], the z-score was -0.634 (inactive).

For the compound `O=C1O[C@@H](c2ccccc2)[C@@H](c2ccccc2)N2[C@@H](c3ccc(O)cc3)[C@]3(C(=O)Nc4ccc(C#CC5=CCCCC5)cc43)[C@@H](C(=O)N3CCCCCCC3)[C@H]12`, the composite z-score was determined as 1.6 in assay [1]; 1.53 in [2]; 1.25 in [3]; 0.66 in assay [5]; 1.29 in assay [6]; 0.623 in assay [7]. In addition, the composite z-score in assay [8] turned out to be 1.35; in assay [9] it was 0.485; in assay [10], 1.79. In addition, the z-score in assay [4] is -1.28 (inactive).

As to `COC(=O)C1=CC(CCCO)=CC(c2ccc(CN3CCCC3)cc2)N(Cc2sc3ccccc3c2Cl)C=C1C(=O)OC` (stereo not given), the composite z-score came out at 1.81 in assay [1]; 0.81 in assay [2]; 1.05 in [3]; 1.37 in assay [5]; 1.32 in assay [6]; 0.526 in assay [7]. Further, the composite z-score in assay [8] came out at 0.708; in assay [9] it was 0.227; in assay [10], 0.375. The z-score in assay [4] is -0.855 (inactive).
